About 7,700 (2.3%) of roughly 330,000 compounds were called active. A call without a number means that no potency is given here. Not shown: some 26% with an inconclusive outcome. Calls follow the shape of the dose curve; as a rule, active = well fitted inhibition curve with a large enough effect; inconclusive = small, poorly fitted or top-dose-only effect, or effect the other way; inactive = flat fitted curve, though single readings scatter. This excerpt belongs to a sample that is enriched for actives.
Potency is read from the fitted curve at half-maximal effect.

This assay is described as follows: qHTS screen for small molecules that inhibit ELG1-dependent DNA repair in human embryonic kidney (HEK293T) cells expressing luciferase-tagged ELG1. Also: nearly all actives have a fitted effect of over 55% in size. The following applies: HEK293T ELG1-luciferase reporter, luminescence, 16 h, DNA damage induced by 5-fluorouridine; series mostly up to 46.1 µM. The method in brief: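 DMSO vehicle served as the neutral condition. Each well held 2,000 cells given 5-fluorouridine plus compound; after 16 hr at 37 °C/5% CO2, ONE-Glo was added and luciferase measured 30 min later.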
A general note: Quantitative high-throughput screening tests each substance at several concentrations.
`C=CCOC(=O)C1=C(C)NC(C)=C(C(=O)OCC=C)C1c1cccs1`: the Potency entry is “inactive”.
As for `CCOc1cccc(NC(=O)CC#N)c1`, the Potency result was “inactive”.
The same measure for `Cc1ccc(NS(=O)(=O)c2ccc3c(c2)n(C)c(=O)c(=O)n3C)c(C)c1`: “inactive”; for `COC(=O)[C@]1(Cc2ccccc2)N[C@H](CN(C)S(=O)(=O)c2ccc(OC(F)(F)F)cc2)[C@@H]2C(=O)N(Cc3ccccc3)C(=O)[C@@H]21`: “inactive”; for `CCOCCCN(C)C1CCN(C(=O)c2oc3ccccc3c2NC(=O)COc2cccc(C)c2)CC1`: “inactive”.
The same measure for `O=C(NCCc1ccccn1)c1cc(-c2ccc(Cl)cc2)nc2ccccc12`: 23.1 µM (active).
The same measure for `CCC(C(=O)NC1CCCC1)N(C(=O)Cn1nnc(-c2ccc(C)o2)n1)c1ccc(OC)c(OC)c1` (stereo not drawn): “inactive”; for `COC(=O)C(C)Sc1ccc2nnc(-c3cccc(F)c3)n2n1` (stereo not drawn): “inactive”; for `CC(=O)N1c2ccc(S(=O)(=O)N3CCCC(C(=O)Nc4ccc(C)cc4C)C3)cc2CC1C` (stereo not drawn): “inactive”.
Consider `O=C1COc2ccc(C(=O)COC(=O)c3cccnc3Cl)cc2N1`, for which the Potency result was “inactive”.
Consider `CCN(CC(=O)NCc1cccs1)S(=O)(=O)c1ccc(NC(C)=O)cc1`, for which the Potency entry was “inactive”.
The same measure for `O=C(Nc1nc2ccc(S(=O)(=O)N3CCCC3)cc2s1)C1CCCO1` (stereo not drawn): “inactive”; for `Cc1ccc(N(Cc2ccc(C(=O)Nc3ccccc3C(=O)NCc3ccco3)cc2)S(C)(=O)=O)cc1C`: 4.61 µM (active); for `CCc1cccc(C)c1N1C(=O)CN(Cc2ccccc2)C1=S`: “inactive”.
As for `c1ccc(-c2cc3c(NCC4COc5ccccc5O4)ncnc3s2)cc1` (stereo not drawn), the figure is 20.6 µM (active); as for `CCOc1ccccc1OCC(=O)Nc1ccccc1C(=O)NC1CC1`, “inactive”; as for `CC1CCCCC12NC(=O)N(CC(=O)OCc1c(F)cccc1Cl)C2=O` (stereo not drawn), “inactive”.
For `OC(COc1ccccc1)Cn1cc(Br)cn1` (stereo not drawn), the Potency result was “inactive”.
As for `Cc1cc(C)c2[nH]c(=O)c(CN(Cc3ccccc3)C(=S)NCCCN(C)C)cc2c1`, the entry is “inactive”; as for `CCN(C[C@H]1N[C@@](CC)(C(=O)OC)[C@H]2C(=O)N(C)C(=O)[C@@H]12)C(=O)Nc1ccc(F)cc1`, “inactive”.
The same measure for `CCC(=O)Nc1ccc(C(=O)CSc2nnc(CNc3ccc(Cl)cc3)o2)cc1OC`: 11.6 µM (active); for `COc1ccc(C)cc1NC(=O)CCC(=O)Nc1nnc(C(F)(F)F)s1`: “inactive”.
For the compound `Cc1ccc(Br)c(NS(=O)(=O)c2cccc(C(=O)N3CCNC(=O)C3)c2)c1`, the Potency result is “inactive”.
Turning to `CC(C)C(NC(=O)c1c(F)cccc1F)C(=O)NCc1ccncc1` (stereo not drawn), the Potency result was “inactive”.
The same measure for `COc1ccc(NC(=O)CC2SC(N3CCCCC3)=NC2=O)cc1OC` (stereo not drawn): “inactive”; for `C=CCN1CN(S(=O)(=O)c2ccc(OC)cc2)c2nc3ccccc3nc21`: “inactive”; for `Cc1cccc(OCC(O)Cn2c(N3CCCCC3)nc3c2c(=O)[nH]c(=O)n3C)c1` (stereo not drawn): “inactive”.
The same measure for `CCS(=O)(=O)c1ccc2oc(SCC(=O)N3c4ccccc4CC3C)nc2c1` (stereo not drawn): 23.1 µM (active); for `COc1ccc(CCNC(=O)CSc2nnc(-c3cccc(F)c3)o2)cc1OC`: “inactive”.
As for `COc1ccc(C(=O)Nc2ccccc2C(=O)N2CCN(c3ccccc3)CC2)cc1`, the entry is “inactive”.
For the compound `CC(C)(C)c1ccc(C(=O)NCCC(=O)NCc2ccco2)cc1`, the Potency was 5.8 µM (active).
The same measure for `O=C(CSc1ncn[nH]1)Nc1ccc(Br)cc1Br`: “inactive”; for `Cc1ccc(C(=O)CN2C(=O)NC3(CCOc4ccccc43)C2=O)s1` (stereo not drawn): “inactive”.
The same measure for `C/C(=N/NC(=O)c1ccncc1)c1ccc2c(c1)OCO2`: “inactive”; for `Cc1noc(/C=C/N(C)C)c1S(=O)(=O)N1CCCC(C(=O)NCc2ccco2)C1` (stereo not drawn): “inactive”.
As for `CC1CCCCN1S(=O)(=O)CCNC(=O)c1ccccc1` (stereo not drawn), the entry is “inactive”.
Turning to `CCOC(=O)N1CCN(C(=O)c2ccccc2SCC(=O)NCC2CCCCC2)CC1`, the Potency result is “inactive”.
With `Cc1ccccc1N1CCN(C2CCCN(C(=O)c3ocnc3C)C2)CC1` (stereo not drawn), the Potency entry is “inactive”.
The same measure for `C=CCn1c(SCc2c(C(=O)OC)sc(N)c2C(=O)OC)nnc1-c1ccc(Cl)cc1`: 23.1 µM (active); for `O=C(CN1CCc2ccccc21)NC(c1ccccc1)c1ccccc1`: “inactive”.
Regarding `CCc1ccc(OCC2c3cc(OC)c(OC)cc3CCN2C(C)=O)cc1` (stereo not drawn), the Potency was 6.51 µM (active).
As for `CCC(=O)Nc1nc(C)c(C(=O)Nc2cccc(Cl)c2)s1`, the entry is “inactive”; as for `O=S(=O)(c1ccc(Cl)cc1)c1nc(-c2ccco2)oc1N1CCCCC1`, “inactive”; as for `Cc1nn(CC(=O)Nc2nc3ccccc3s2)c(C)c1[N+](=O)[O-]`, “inactive”.
As for `COc1ccc(C(CNC(=O)COc2ccc([N+](=O)[O-])cc2)N2CCCCC2)cc1` (stereo not drawn), the entry is “inactive”.
The same measure for `CCCNC(=O)CSc1nc(Cc2ccccc2)nc2ccccc12`: “inactive”.
In the case of `COc1ccc2c(c1OC)C(=O)OC2Nc1nc(-c2ccccc2)cs1` (stereo not drawn), the Potency is 9.2 µM (active).
As for `NC(=O)c1cc(S(=O)(=O)NCCCc2ccco2)cs1`, the entry is “inactive”; as for `O=C(CN1C(=O)NC2(CCCCCCC2)C1=O)NCc1ccc(F)cc1`, “inactive”; as for `O=C(CSc1ccccn1)N1CCN(S(=O)(=O)c2ccc(Cl)cc2)CC1`, “inactive”.
The same measure for `Cc1cccc(OCC(O)CN2CCN(S(=O)(=O)c3ccc(C)cc3C)CC2)c1` (stereo not drawn): 11.6 µM (active); for `COc1ccc(-c2oc3ncnc(NCCCO)c3c2-c2ccc(OC)cc2)cc1`: 18.3 µM (active).
The same measure for `C[C@H](CO)N1C[C@H](C)[C@@H](CN(C)Cc2ccc(-c3ccccc3)cc2)Oc2ccc(NC(=O)Cn3cnnn3)cc2C1=O`: “inactive”; for `O=C(NCCCN1CCOCC1)c1cn(-c2ccccc2)nc1-c1ccc(F)cc1`: “inactive”.
In the case of `CCC1(C)NC(=O)N(CC(=O)N2CCN(c3cccc(Cl)c3)CC2)C1=O` (stereo not drawn), the Potency entry was “inactive”.
Turning to `COc1ccc(Nc2ncnc3sc(-c4ccccc4)cc23)c(OC)c1`, the Potency result is “inactive”.
As for `CCC(=O)Nc1ccc(S(=O)(=O)Nc2c(NC)c3ccccc3oc2=O)cc1`, the entry is “inactive”; as for `COc1ccc2[nH]c(C)c(CCN(Cc3cccs3)C(=S)Nc3ccccc3OC)c2c1`, 13 µM (active).
Regarding `O=C(NC1CCCCC1)C1CCCN(S(=O)(=O)c2cccs2)C1` (stereo not drawn), the Potency entry is “inactive”.
Take `CCN(CC(=O)Nc1ccc(OC)cc1)C(=O)c1ccc(Cl)c(S(=O)(=O)N2CCCC2)c1`: the Potency result was “inactive”.
As for `Cc1c2cnn(CC(=O)NCc3ccccn3)c(=O)c2c(C)n1Cc1ccc(Cl)cc1`, the entry is “inactive”; as for `Cc1nc(/N=C(\N)NC(=O)NC2CCCCC2)nc2ccccc12`, 9.2 µM (active); as for `CC1(C)CC(=O)C=C(c2ccc(Cl)c(C(F)(F)F)c2)C1`, “inactive”.
The same measure for `O=C(NC1CCCCCC1)C1CCN(C(=O)c2ccc(Cl)cc2)CC1`: “inactive”; for `O=C1CCCc2c1nc(-c1cccc(Cl)c1)n2O`: “inactive”; for `CC(=O)Nc1ccc(-c2csc(NC(=O)Nc3ccccc3)n2)cc1`: 7.3 µM (active).
The same measure for `O=c1c2c(ncn1Cc1ccccc1)nc1n2CCC1`: “inactive”.
With `CC(C)(C)OC(=O)N1CCC(C(=O)NNC(=O)c2ccc(Cl)cc2Cl)CC1`, the Potency entry is “inactive”.
The same measure for `COc1ccccc1NC(=O)COC(=O)CNC(=O)C1CCCCC1`: “inactive”; for `CC(Oc1cc2oc(=O)c3c(c2cc1Cl)CCCC3)C(=O)NCc1ccncc1` (stereo not drawn): “inactive”.
The same measure for `C=CCn1c(CSc2nc3ccccc3s2)nnc1SCC(=O)NCc1ccco1`: “inactive”.
As for `CCN(CC)c1ccc(NC(=O)c2ccc(=O)[nH]c2)cc1S(=O)(=O)Nc1ccc(OC)cc1`, the entry is “inactive”.
`CC(=O)c1cccc(NC(=O)C2CCN(C(=O)c3ccccc3Cl)CC2)c1`: the Potency entry was “inactive”.
The same measure for `CC1CCCCN1S(=O)(=O)c1ccc(S(=O)(=O)N(CC(=O)Nc2ccccc2)Cc2cccs2)cc1` (stereo not drawn): 18.4 µM (active).
As for `O=C(c1ccccc1)c1ccc(C(=O)N2CCN(c3ccccc3)CC2)cc1`, the entry is “inactive”.
Consider `Cc1nc2sc(C(=O)c3ccccc3)c(N)c2c2c1CCCC2`, for which the Potency entry is “inactive”.
The same measure for `Cc1nnnn1/C(=C\c1ccccc1)C(=O)OCC(=O)N1CC2(C)CC1CC(C)(C)C2` (stereo not drawn): 20.6 µM (active).
`CCN(Cc1ccccc1)C(=O)Cc1ccc(OC)c(S(=O)(=O)N2CCOCC2)c1`: the Potency entry was “inactive”.
As for `CCOC(=O)CCCCCC(=O)Nc1ccc2c(c1)CC(=O)N([C@@H](C)CO)C[C@H](C)[C@@H](CN(C)Cc1ccccc1)O2`, the entry is “inactive”; as for `Cc1c(NC(=O)CN(C)CC(=O)Nc2ccc(F)c(F)c2F)c(=O)n(-c2ccccc2)n1C`, “inactive”.
Regarding `Clc1ccc(C[n+]2cc(-c3ccccc3)n3c2CCC3)cc1`, the Potency was 2.91 µM (active).
The same measure for `Cc1ccc(S(=O)(=O)N2CCC(C(=O)NCCC3=CCCCC3)CC2)cc1C`: “inactive”; for `Cc1cccc2cc(CN(C(=O)c3cccs3)c3ccccc3)c(=O)[nH]c12`: “inactive”; for `Cc1c(C(=O)Nc2ccccc2Cl)oc2ccc(S(=O)(=O)N3CCC4(CC3)OCCO4)cc12`: 3.66 µM (active).
The same measure for `CCOC(=O)N1CCN(Cc2nc3c(c(=O)n(C)c(=O)n3C)n2Cc2ccccc2)CC1`: 10.3 µM (active); for `CCOc1ccc(S(=O)(=O)Nc2ccc(S(=O)(=O)Nc3cc(OC)ccc3OC)cc2)cc1`: “inactive”; for `COc1cc(OC)cc(C(=O)N[C@H](C(=O)NNC(=O)c2ccc(Br)cc2)C(C)C)c1`: “inactive”.
The same measure for `COc1ccc(NC(=O)C2CCN(S(=O)(=O)c3ccc4[nH]c(=O)oc4c3)CC2)c(OC)c1`: “inactive”; for `Cc1ccc(S(=O)(=O)N2[C@@H](c3cccc(Cl)c3)C(C(=O)O)=CC[C@H]2c2ccc(Cl)c(Cl)c2)cc1`: “inactive”; for `COc1cc2ccccc2cc1C(=O)Nc1ccc(N2CCOCC2)cc1`: “inactive”.
In the case of `COc1cc(Cl)c(C)cc1NC(=O)CSc1nnc(CN2CCCC2)o1`, the Potency entry was “inactive”.
With `Cc1ncn(C23CC4CC(CC(O)(C4)C2)C3)n1`, the Potency entry was “inactive”.
As for `COc1ccc(C(=O)NC2CC(C)(C)Cc3c2cnn3-c2ccccc2C)o1` (stereo not drawn), the entry is “inactive”; as for `CC(C)(C)n1ncc2c(=O)n(Cc3ccc(Cl)cc3)cnc21`, 20.6 µM (active); as for `O=C(Nc1nnc(-c2ccco2)o1)c1ccc(S(=O)(=O)N2CCOCC2)cc1`, “inactive”.
As for `Fc1ccccc1/C=C1\CCCC2=C1Nc1ncnn1C2c1ccccc1F` (stereo not drawn), the figure is 18.4 µM (active); as for `FC(F)(F)c1nc2ccccc2nc1N/N=C/c1ccc(Cl)cc1`, “inactive”; as for `CC(OC(=O)CNC(=O)c1ccco1)C(=O)Nc1ccc(Cl)cn1` (stereo not drawn), “inactive”.

The values above are taken from PubChem BioAssay AID504467 (National Center for Advancing Translational Sciences (NCATS), 2011).
